# Assay outcomes (PubChem BioAssay)
# Pf growth 48h = P. falciparum growth inhibition at 48 hours (one generation); P. falciparum luciferase growth in erythrocytes, 48 h; Potency, µM (series often up to 28.7 µM), for the others: top-dose activity change, negative = inhibition, most hits filed as inhibitors; 310,000 compounds, 5.9% hits; also: potency is read from the fitted curve at half-maximal effect; % is scaled to controls: 0 for no effect and ±100 for the full control effect
#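 Firefly luciferase activity from engineered P. falciparum reports growth; inhibitors lower the luminescent signal. Cultures contained 2% hematocrit erythrocytes at 0.1% final parasitemia.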
# Cycloheximide cs = affects cycloheximide protein synthesis inhibition readout, counter-screen | cell reporter, cycloheximide protein synthesis inhibition counterscreen | 300,000 compounds, 12% hits | AID 2314 | max response, %; in the data active = max response mostly above about 13%, no sharp cut-off; inactive = mostly below about 14%; also: read at 38.3 µM for the half of the compounds with a filed dose; 0% is about no effect
# Shiga inhibitor = blocks Shiga toxin action in Vero cells; Vero cells, Shiga toxin protein synthesis inhibition reporter; 290,000 compounds, 9.2% hits; inhibition, % at 38.7 µM; in the data active = inhibition mostly above about 28%, no sharp cut-off; inactive = mostly below about 43%; also: 0% is about no effect
# LmPK inh = LmPK (Leishmania mexicana) enzyme inhibition; purified LmPK, Kinase-Glo ATP luminescence, 1 h; Potency, µM (series often up to 57.5 µM), for inactives: at the top dose activity change, negative = inhibition, actives largely listed as inhibitors; 290,000 compounds, 0.37% hits; also: potency is read from the fitted curve at half-maximal effect; % is scaled to controls: 0 for no effect and ±100 for the full control effect
# Target sequence (Q27686 whole entry, looked up): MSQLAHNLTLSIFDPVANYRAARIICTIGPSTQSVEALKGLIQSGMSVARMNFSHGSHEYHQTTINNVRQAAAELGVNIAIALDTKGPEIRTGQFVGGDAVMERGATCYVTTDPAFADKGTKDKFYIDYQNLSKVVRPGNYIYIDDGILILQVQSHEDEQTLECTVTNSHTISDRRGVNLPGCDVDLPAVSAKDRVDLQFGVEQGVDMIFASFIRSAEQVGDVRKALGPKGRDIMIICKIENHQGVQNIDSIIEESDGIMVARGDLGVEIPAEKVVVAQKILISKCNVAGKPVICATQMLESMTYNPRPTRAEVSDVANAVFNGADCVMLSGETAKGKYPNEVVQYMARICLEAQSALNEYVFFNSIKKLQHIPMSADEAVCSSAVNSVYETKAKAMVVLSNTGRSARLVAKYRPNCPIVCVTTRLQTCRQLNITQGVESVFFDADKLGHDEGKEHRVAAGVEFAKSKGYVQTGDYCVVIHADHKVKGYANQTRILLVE
#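 Pyruvate kinase activity monitored as ATP production (luciferase luminescence). Conditions: 0.1 nM enzyme, 0.5 mM PEP, 0.1 mM ADP, 1 h, RT; normalized against uninhibited and no-enzyme wells.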
# Pf growth 96h = P. falciparum growth inhibition at 96 hour, primary screen for plastid delayed-death inhibitors. 320,000 compounds, 6.9% hits. P. falciparum luciferase reporter growth, 96 h. Potency, µM (highest dose often 28.7 µM), for inactives: at the top dose activity change, negative = inhibition, hits mostly inhibitors; also: potency is read from the fitted curve at half-maximal effect; % is scaled to controls: 0 for no effect and ±100 for the full control effect
#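 Two parasite generations (96 h, 37 C, 5% CO2) of compound exposure in infected erythrocytes (0.05% parasitemia, 2% hematocrit). Luciferase-reporter P. falciparum; decreased luminescence indicates inhibited growth, aimed at apicoplast-acting delayed death.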
# An asterisk follows results filed as active; i = inactive; ? = inconclusive; · = no result shown; [ ] = dose if it differs, or a comment. A selection: hits, their analogues and other compounds. The true share with any hit is near 22%. Unless noted, calls follow the shape of the dose curve; as a rule, active = well fitted inhibition curve with a large enough effect; inconclusive = small, poorly fitted or top-dose-only effect, or another doubt; inactive = no such curve, though single readings can be large or run the other way.
SMILES,Pf growth 48h,Cycloheximide cs,Shiga inhibitor,LmPK inh,Pf growth 96h
COc1ccc(-c2nc(CN(CC3CCC(=O)N3)C(C)C)c(C)o2)c(C)c1C (configuration not stated),0.0%,24.8*,86.7*,0.1%,31.9%
COc1ccc(OC)c(N/C=C/C(=O)c2ccccc2)c1,?,-3.5,-36.7,?,?
O=C(Nc1ccc([N+](=O)[O-])cc1)N1CCN(C(=O)C2CCCO2)CC1 (configuration not stated),?,-1.0,2.8,-5.1%,16.8%
COc1ccc(-c2ccc(-c3nnn(CC(C)=O)n3)cc2)cc1,176.1%,35.0*,92.8*,-1.6%,-1.0%
CCN(CC)CCCNC(=O)CCn1nc(-c2ccccc2)ccc1=O,34.5%,1.1,2.2,5.0%,-9.4%
Cc1ccc(S(=O)(=O)N2CCCN(Cc3nc4ccccc4c(=O)[nH]3)CC2)cc1,?,·,·,·,-14.0%
Cc1ccccc1NC(=O)CC(=O)Nc1ccccc1C,24.6%,-2.0,-4.8,0.1%,25.0%
O=C(Nc1cccc(C(=O)N2CCN(c3cccc(Cl)c3)CC2)c1)c1ccccc1,-14.8%,5.7,-2.4,1.7%,-40.1%[1.15 µM]
CC(C)n1nc(C(=O)OCC(=O)c2c[nH]c3ccccc23)c2ccccc2c1=O,·,10.5,-4.7,10.1%,6.57µM*
NC(=O)CC(NC(=O)c1ccccc1)c1ccc(NCc2ccccc2)c([N+](=O)[O-])c1 (configuration not stated),?,8.6,7.3,10.5%,9.28µM*
CCOC(=O)C(=O)Nc1ccc(S(=O)(=O)N2CCOCC2)cc1OC,·,-4.4,-14.4,1.0%,-6.0%
Cc1cccc(Nc2nnc(SCC3CCCCO3)s2)c1C (configuration not stated),?,54.3*,66.3*,0.1%,11.7µM*
NS(=O)(=O)c1cccc(NC(=O)Cn2nc(C(=O)O)c3ccccc3c2=O)c1,17.5%,-1.8,-10.1,13.1%,37.2%
COCCC(=O)N1CCC(Oc2ccc(C(=O)NCCSC)cc2)CC1,23.9%,1.0,-7.7,0.4%,?
Cc1c(C(=O)N2CCCCC2)nn(-c2ccc(Cl)cc2)c(=O)c1C#N,-17.1%,6.5,23.4,-6.9%,6.6%
CCOC(=O)c1cc(=O)c2c([N+](=O)[O-])ccc(OC)c2o1,7.3%,-3.6,3.6,0.3%,-10.5%
O=[N+]([O-])c1ccc(N2CCN(c3cccc(Cl)c3)CC2)cn1,0.0%,8.7,3.6,0.3%,-23.5%
COc1cccc(C(c2nnnn2Cc2ccccc2)N2CCN(C3CCCC3)CC2)c1OC (configuration not stated),-5.2%,-2.8,-18.0,-5.5%,2.33µM*
Cc1c(NS(=O)(=O)c2cc(C(=O)NCc3cccnc3)cc(Cl)c2Cl)c(=O)n(-c2ccccc2)n1C,11.7µM*,·,·,·,?
COc1cccc(CN(C)C(=O)c2ccc(N3CCCC3)c([N+](=O)[O-])c2)c1,-7.1%,4.6,13.3,-0.8%,13.1µM*
Cc1ccc(CNC(=O)Cn2nnc3ccccc3c2=O)cc1,140.9%,12.8,27.8,2.5%,165.3%
O=C(Cc1ccc(Br)cc1)Nc1ccccc1Cl,2.6%,1.4,-1.5,-0.2%,15.2%
CC(C)[C@H](NC(=O)C1CC(=O)N(c2ccc(F)cc2)C1)C(=O)N1CCCCC1 (some centres not stated),-0.8%,1.4,-5.4,-0.4%,-3.6%
Cc1ccc(CNC(=O)C2CCCN(c3cnccn3)C2)cc1 (configuration not stated),10.8%,-4.9,-4.6,2.7%,?
CCCCCCn1c(-c2cccs2)n[nH]c1=S,0.0%,-4.3,-5.1,-29.2%,-4.1%
SMILES,Pf growth 48h,Cycloheximide cs,Shiga inhibitor,LmPK inh,Pf growth 96h
Cc1ccc(-n2cc(CN(C)Cc3nccn3C)c(-c3ccc(F)cc3)n2)cc1,8.28µM*,9.2,-5.3,0.7%,-17.8%
Cc1nn(C)c(C)c1NC(=O)CCl,?,-4.4,-10.1,-0.4%,12.6%
CCCCn1c(N)c(N(Cc2ccccc2OC)C(=O)C(C)C)c(=O)[nH]c1=O,8.6%,-1.9,-13.7,-4.7%,-16.2%
O=C1/C(=C/c2cccs2)SC(=S)N1CC(=O)N1CCCCC1CCO (configuration not stated),-6.7%,14.8*,17.9,-0.4%,15.9%
Cc1cccc(C(=O)Nc2cccc(S(=O)(=O)NCc3ccco3)c2)c1,-28.3%,·,·,·,-9.7%
c1ccc(CN(Cc2cccs2)C(c2cccs2)c2nnnn2C2CCCC2)cc1 (configuration not stated),13.1µM*,-3.1,-21.4,-2.4%,·
O=C(NC1CCCCC1)c1cc(-c2ccco2)on1,72.2%,36.4*,142.9*,-2.7%,11.7µM*
COc1cccc(OC)c1/C=C/C(=O)NC1CCCCC1,16.4%,0.7,1.4,0.2%,?
CCn1c(Cc2c(C)[nH]c3ccccc23)nnc1SCC(=O)NCc1ccccc1,?,-1.4,-40.5,3.3%,?
O=C(Nc1ccccc1)C1=C[C@@H](c2ccc(C(F)(F)F)cc2)C[C@@H](OCc2ccc(CO)cc2)O1,?,8.6,17.3,4.9%,?
COc1ccc(CCN2CC(C(=O)N(C)Cc3ccccc3OC)CCC2=O)cc1 (configuration not stated),-14.8%,7.4,-14.1,-0.8%,-22.1%
Cc1cccc(NC(=S)N2CCC(NC(=O)c3ccco3)CC2)c1,5.1%,-2.1,-3.5,-5.5%,3.9%
Cc1cccc(NC(=O)CCCn2cc([N+](=O)[O-])cn2)n1,-0.8%,-2.7,-8.1,-1.3%,63.4%
COC(=O)CNc1nc(Cl)nc(NC2CCCCC2)n1,45.0%,10.1,11.4,6.2%,5.22µM*
N=c1sccn1Cc1ccc(Cl)cc1Cl,-8.8%,-1.5,-10.4,4.3%,-15.6%
Cc1ccc(-c2nnc(CSc3nc4cc5c(cc4cc3C)OCO5)o2)cc1,9.3%,-4.5,-5.1,1.0%,13.1µM*
N/C(=N\OC(=O)c1ccc(F)cc1)c1ccccc1,34.4%,58.8*,150.4*,7.94µM*,10.4µM*
CN(C)C(Cc1ccccc1)C(=O)c1ccccc1 (configuration not stated),8.9%,33.2*,64.8*,0.4%,?
Cn1c(-c2cccc([N+](=O)[O-])c2)cnc1NCc1cccc(F)c1,44.7%,-3.6,-2.1,-11.2%,4.65µM*
Cc1cc(C(=O)Nc2c(C)nn(Cc3ccccc3Cl)c2C)no1,2.62µM*,-2.3,16.7,1.9%,4.3%
c1ccc(Cc2cc(-c3ccccc3)on2)cc1,241.5%,36.5*,90.4*,0.5%,175.1%
COc1ccccc1Nc1cc(C)nc(Nc2ccccc2OC)n1,?,·,·,·,10.4µM*
COc1cccc(N2CCN(Cc3nc(N)nc(Nc4ccccc4OC)n3)CC2)c1,?,0.4,-3.5,-0.1%,0.329µM*
COc1ccc(Cl)cc1C(=O)Nc1cccnc1,24.1%,8.3,·,0.0%,1.0%
